From PubChem BioAssay AID793 (The Scripps Research Institute Molecular Screening Center, 2007)
About 1,400 (1%) of roughly 140,000 compounds were called active. The entries come from a sample that favours actives as a whole. Values without a mark were called inactive. No stated cut-off is given here; in the data, active means inhibition above about 17%; inactive means the rest.

Each compound was assayed against Neuropeptide Y receptor type 2 (Homo sapiens) (UniProt P49146) (assay: blockers of human neuropeptide Y Y2 receptor – cell-based, primary screen (AID 793;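 further: 0% = vehicle with agonist challenge and 100% = reference antagonist with challenge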)). Details: NPY-Y2 expressing cells, antagonist mode; at 2.7 µM; hits give high values.
Chain of Neuropeptide Y receptor type 2 (Homo sapiens) (P49146 whole entry, looked up): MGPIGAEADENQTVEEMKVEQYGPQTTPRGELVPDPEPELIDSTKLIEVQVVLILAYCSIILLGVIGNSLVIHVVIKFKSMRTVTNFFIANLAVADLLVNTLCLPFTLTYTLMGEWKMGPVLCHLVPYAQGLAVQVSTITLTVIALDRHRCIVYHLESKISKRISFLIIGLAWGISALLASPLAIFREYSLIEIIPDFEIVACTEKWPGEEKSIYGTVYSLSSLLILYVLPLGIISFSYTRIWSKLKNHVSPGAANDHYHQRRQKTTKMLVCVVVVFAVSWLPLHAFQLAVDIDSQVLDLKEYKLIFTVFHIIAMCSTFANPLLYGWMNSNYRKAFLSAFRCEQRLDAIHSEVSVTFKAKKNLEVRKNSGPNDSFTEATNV

SMILES | inhibition
CN(C)c1ccc(/C=N/NC(=O)c2ccc(Cn3cc(Br)cn3)o2)cc1 | -0.65%
CC1CCN(C(=S)NC2CC3CCC2C3)CC1 (stereo not given) | 1.13%
COc1ccccc1C(=O)Nc1ccc(NC(=O)c2ccco2)c(C)c1 | -1.27%
O=C(Nc1c2c(nn1-c1ccc(F)cc1)CS(=O)C2)C12CC3CC(CC(C3)C1)C2 (stereo not given) | 2.38%
Cc1ccsc1C(=O)N/N=C/c1ccc([N+](=O)[O-])cc1 | 1.67%
Cc1cc(C)c2c(-n3cccc3)c(NC(=O)OCc3ccccc3)sc2n1 | 24.7% (active)
CCOc1ccc(NC(=O)CSc2nc3ccccc3c(=O)n2Cc2cccs2)cc1 | 1.51%
CCOc1ccc(S(=O)(=O)NCCSc2ccccc2)cc1 | 20.6% (active)
COc1ccc(NS(=O)(=O)c2ccc(NC(=S)NC(=O)/C=C/c3ccc(C)cc3)cc2)nn1 | 3.45%
CCOC(=O)COc1ccc([N+](=O)[O-])cc1 | 1.59%
O=C(CC(=O)Nc1ccc(Cl)c(Cl)c1)N/N=C/c1ccc(O)cc1 | -3.17%
CCCC(=O)C1CCN(Cc2ccccc2)CC1 | 0.89%
COc1ccc(-c2csc3ncnc(Oc4ccc5c(C)cc(=O)oc5c4)c23)cc1 | 6.66%
CCOC(=O)c1c(C)n(C)c2ccc(OC)c(NS(=O)(=O)CC)c12 | -1.01%
c1cncc(-c2nnc3n2C2(CCCCC2)Cc2ccccc2-3)c1 | 1.77%
CCOC(=O)/C(C#N)=C/c1ccc(N2CCN(Cc3ccccc3)CC2)cc1 | 5.28%
Cc1ccc(-n2nc3c(c2NC(=O)CCC2CCCCC2)CS(=O)C3)cc1 (stereo not given) | 6.05%
COc1ccc(-c2nn(-c3ccccc3)cc2C(=O)Nc2nc(CC(C)=O)ns2)cc1 | -0.9%
Cc1nccn1CC(=O)N/N=C/c1ccc(O)c(O)c1 | 0.1%
COC(=O)C1NN=C(C(=O)c2ccc(Br)cc2)C1c1cccc(Br)c1 (stereo not given) | 0.05%
CCc1cccc(NC(=O)CCC(=O)O)c1 | 1.58%
O=C(Nc1nnc(C2COc3ccccc3O2)o1)c1ccc(F)cc1 (stereo not given) | 7.93%
CCOc1ccc(NC(=S)NC(=O)/C=C/c2ccc(OC)cc2)c([N+](=O)[O-])c1 | 0.55%
O=C(Nc1nnc(CCc2ccccc2)s1)C1CCCO1 (stereo not given) | 3.28%

SMILES | inhibition
Cc1ccc(/C=N/NC(=O)c2sccc2OCc2ccc(F)cc2)cc1 | 25.7% (active)
Cc1ccc(CN2CCN(/N=C/c3cccnc3)CC2)c(C)c1 | 2.92%
C=CCSc1nc2c(c(=O)[nH]1)C(C(C)C)C(C#N)=C(N)O2 (stereo not given) | 121% (active)
Cc1cc(-c2n[nH]c(=S)n2-c2ccc(C)c(C)c2)no1 | 3.33%
Cc1nc(Cl)c2oc3ccccc3c2n1 | 4.04%
CCCC(C)C(=O)OCC(=O)Nc1c(Br)cc(C)cc1Br (stereo not given) | 3.68%
Cc1cccc(OCC(O)Cn2c(=N)n(CCN3CCOCC3)c3ccccc32)c1 (stereo not given) | 19.8% (active)
CCCCN(CC)C(=O)c1ccccc1Oc1ccccc1 | 9.08%
CCCC/S(C)=N/S(=O)(=O)c1ccc(C)cc1 (stereo not given) | 1.98%
COc1ccc(C)c(Cn2c(-c3nonc3N)nc3ccccc32)c1 | 17.5% (active)
O=C(/C=C/c1ccc(F)cc1)NC(=S)NNC(=O)c1cccnc1 | 2.46%
O=C(N/N=C/c1ccc(Br)o1)c1cncc(Br)c1 | 0.35%
CCN1CCN(c2c(Cl)cccc2NC(=O)c2ccc(Br)o2)CC1 | 31.1% (active)
CCCCCNC(=O)Cc1ccc(OC)cc1 | 20.3% (active)
Cc1cc(SCC(=O)c2ccccc2)nc(SCC(=O)c2ccccc2)n1 | 13.8%
CCN1CCN(c2ccc([N+](=O)[O-])cc2C(=O)c2ccc(Cl)cc2)CC1 | 22.2% (active)
COc1ccc(/C=N/NC(=O)c2ccccc2)cc1OS(=O)(=O)c1ccccc1 | 0.26%
CCn1nc(C)c(/C=N/NC(=O)Cc2ccc(Cl)cc2)c1C | 2.23%
COC(=O)c1ccc(CSc2nncn2C)cc1 | 3.48%
Cc1cccc(OCCNC(=O)CSc2ccc(C(F)(F)F)cc2[N+](=O)[O-])c1 | 12.7%
CC(=O)c1c(Nc2ccccc2)sc(C(=O)c2ccccc2)c1C | 14.2%
Cc1ccccc1OC(=O)Cn1c(C(F)(F)F)nc2ccccc21 | 20.2% (active)
COCc1nc2ccccc2n1Cc1ccccc1Br | 4.55%
COc1ccc(C2CC(=O)Nc3sc(=N)c4c(N)c(C#N)c(N)nc4c32)cc1OC (stereo not given) | 86.1% (active)

SMILES | inhibition
OC(COc1ccc2ccccc2c1)CN1CCOCC1 (stereo not given) | 1.96%
CCN(CC)S(=O)(=O)c1cccc(-c2n[nH]c(=S)n2/N=C/c2ccc(C(=O)OC)cc2)c1 | -0.07%
CN(Cc1ccccc1)Cc1ccccc1F | 1.28%
C(=C\c1ccccc1)/CSc1nnc(-c2cccnc2)n1Cc1ccco1 | 7.64%
C=CCn1c(=N)n(CC(O)COc2ccc(OC)cc2)c2ccccc21 (stereo not given) | 10.5%
CCC(c1nnnn1C1CCCC1)N(Cc1cccs1)Cc1cc2cccc(C)c2[nH]c1=O (stereo not given) | 18% (active)
COc1ccc(/C(N)=N/OC(=O)CCCc2ccccc2)cc1 | 22.3% (active)
CCCOC(=O)c1ccc(N2C(=O)c3ccccc3C2=O)cc1 | -1.24%
N=c1c2c(-c3ccccc3)c(-c3ccccc3)oc2ncn1Cc1ccco1 | 20.1% (active)
COc1ccc2c(c1)C(C)=CC(C)(C)N2C(=O)CNCc1ccc2c(c1)OCO2 | 26.6% (active)
Cc1nc2ccccc2cc1C(=O)N/N=C/c1ccc([N+](=O)[O-])cc1 | -0.48%
C=CCOC(=O)C1=C(C)OC(N)=C(C#N)C1c1ccc(F)cc1 (stereo not given) | 7.81%
O=C(c1ccc(CSc2ccccc2)cc1)N1CCCCCC1 | 4.41%
Cc1nc2nc3c(cn2n1)C(=O)CC(c1ccccc1)C3 (stereo not given) | 2.84%
O=C(CCN1C(=O)c2ccccc2C1=O)NNC(=O)c1ccc(Cl)cc1Cl | 0.71%
O=[N+]([O-])c1ccc(N2CCN(c3ccc(O)cc3)CC2)c(Cl)c1 | -2.81%
COc1ccc(NC(C(=O)Nc2cccc(C(C)=O)c2)c2ccccc2)cc1 (stereo not given) | -1.54%
COc1ccc(Cl)cc1-n1c(C)cc(C(=O)OCC(=O)N2CC(=O)Nc3ccccc32)c1C | -0.44%
COc1ccccc1N(C(=O)Cn1nnc2ccccc21)C(C(=O)NCc1ccco1)c1ccc(C)o1 (stereo not given) | 26.2% (active)
CCOc1cccc(SCc2noc(C(=O)NC(C)C)c2C(=O)O)c1 | 6.09%
CCOC12CC(C)(C)CC(C)(CC3=C1C(=O)CC(C)(C)C3)C2 (stereo not given) | 3.39%
COc1ccc(C(C(=O)NC2CCCCC2)N(C(=O)Cc2c[nH]c3ccccc23)c2ccccc2)cc1OC (stereo not given) | 0.1%
O=C(Nc1ccc(N2C(=O)c3cccc4cccc(c34)C2=O)cc1)c1ccc(N2CCCCC2)c([N+](=O)[O-])c1 | 0.97%
Cc1ccc(CC(=O)Nc2ccc(OC(F)F)c(Cl)c2)cc1C | 1.54%

SMILES | inhibition
O=C(CN1C(=O)NC2(CCCCC2)C1=O)NCCC1=CCCCC1 | 0.27%
CCOC(=O)C(C)Sc1nc2ccccc2c(=O)n1CC1CCCCC1 (stereo not given) | 18.5% (active)
COC(=O)Nc1sc2nc(C)cc(C)c2c1-n1cccc1 | 2.27%
CCCc1[nH]nc2c1C(c1ccc(Br)s1)C(C#N)=C(N)O2 (stereo not given) | 53.5% (active)
COC(=O)c1ccc(CSc2nc3cc(Cl)ccc3o2)cc1 | 21.5% (active)
O=C(Nc1ccccc1)OCc1cn(-c2ccc(Cl)cc2)nn1 | 12%
COCCN1C(=O)N[C@@H](c2ccccc2)C(C(=O)OC)=C1C | 1.37%
Cc1[nH]c2ccccc2c1C(=O)COC(=O)c1c(-c2ccccc2)noc1C | -0.4%
CC(NC(=O)c1cccc2ccccc12)c1ccc2c(c1)CCCC2 (stereo not given) | 5.32%
O=C(CNC(=O)C(c1ccccc1)c1ccccc1)N/N=C\c1ccc2c(c1)OCO2 | 9.72%
O=S(=O)(NCCSc1ccccn1)c1ccc(Cl)cc1 | 6%
OCC(CO)(CO)NCc1ccc(-c2ccccc2)cc1 | 4.54%
O=C(Cn1nc(CNc2ccc(Cl)cc2)[n+]2c1CCCCC2)c1ccc(Cl)cc1 | 0.53%
COc1cccc2c(O)cc(=O)n(C)c12 | 1.18%
FC(F)Oc1ccccc1NC(=S)Nc1cccc(Cl)c1Cl | 0.76%
c1ccc(-c2cc3c(NCC4COc5ccccc5O4)ncnc3s2)cc1 (stereo not given) | 22.8% (active)
CC(=O)Nc1nonc1-c1nc2ccccc2n1Cc1ccccn1 | 0.29%
CCCn1c(N)c(C(=O)CSc2nnc(-c3cccnc3)n2-c2ccc(C)cc2C)c(=O)[nH]c1=O | 2.5%
O=C(C(=O)N1CCc2ccccc2C1)N1CCc2ccccc2C1 | -0.59%
CCOn1c(SC(C)C)nc2ccccc2c1=O | 7.2%
COc1ccc(-c2cc(C(=O)n3cnc4ccccc43)c3ccccc3n2)cc1 | 58.8% (active)
O=C(NC1CCN(Cc2ccccc2)CC1)c1c(F)cccc1F | 0.52%
Cc1cccc(C)c1NC(=O)C(c1ccccc1)N1CC(=O)Nc2ccccc21 (stereo not given) | 1.93%
